T cruzi growth-1: T. cruzi intracellular proliferation inhibitors, primary screen, cell-based, beta-gal Tulahuen parasites, NIH3T3 host, luminescence; T. cruzi beta-gal in NIH3T3, GalScreen luminescence, 90 h; inhibition, % at 8.34 µM; actives 5.9% (n = 77,000);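 active means mean inhibition above about 93%, with at least 55% of replicates each passing it, limit read from the data, passing the limit was not always enough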
C diff HTS: C. difficile growth inhibitors, primary screen, HTS. growth activity, negative = inhibition, % at 16 µg/mL (by protocol). actives 0.25% (n = 86,000). Clostridium difficile clinical isolate growth, OD600, 24 h; hits give low values;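 active means mean growth activity at or below -80% and every replicate also at or below -80%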;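 further: 0% = DMSO wells and -100% = levofloxacin 16 µg/mL wells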
Pf Dd2 growth: P. falciparum Dd2 growth inhibitors, primary screen, SYBR Green fluorescence, single dose replicates; actives 2.3% (n = 94,000); AID 1159554, 2015; activity change, % at 10 µM; 72 h; hits give low values; in the data active means activity change below about -80%
T cruzi growth-2: T. cruzi intracellular proliferation inhibitors, confirmation, cell-based, NIH3T3 host, beta-gal parasite, luminescence, cherry-pick; shares compounds with T cruzi growth-1; T. cruzi beta-gal in NIH3T3, GalScreen luminescence, 90 h; inhibition, % at 8.35 µM; actives 72% (n = 5,600);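 active means mean replicate inhibition above about 95% and at least 55% of replicates individually reaching it, limit read from the data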
T cruzi growth-3: inhibitors of intracellular T. cruzi replication, confirmation, NIH3T3 host cells, beta-gal parasites, cherry-pick, set 2; shares compounds with T cruzi growth-1; T. cruzi beta-gal in NIH3T3, GalScreen luminescence, 90 h; inhibition, % at 2.09 µM; actives 21% (n = 5,600); AID 651740, 2012;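 active means mean inhibition above about 95%, with at least 55% of replicates also reaching it, limit read from the data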;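 further: plate controls were neutral control median for no effect and positive control median for full effect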
3T3 cytotox: cytotoxicity in mouse NIH/3T3 fibroblasts, confirmation, cytotoxicity control for T. cruzi proliferation inhibitor project, cell-based, cherry-pick, single point. actives 14% (n = 5,600). shares compounds with T cruzi growth-1. cytotoxicity (signal decrease), % at 8.35 µM. NIH/3T3 viability, CellTiter-Glo ATP luminescence, 90 h;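 active means mean signal decrease across replicates above about 35% based on untreated-well scatter, with enough replicates individually passing, limit read from the data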;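 further: 0% = median of neutral control wells and 100% = median of positive control wells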
NIH3T3 tox 2: NIH/3T3 fibroblast cytotoxicity, confirmation, cytotoxicity control, cell-based, cherry-pick, single point, set 2; shares compounds with T cruzi growth-1; NIH/3T3 viability, CellTiter-Glo ATP luminescence, 90 h; inhibition, % at 24.9 µM; actives 56% (n = 5,600);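 active means mean loss of cell viability signal at or above a set limit, and enough replicates individually reaching it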;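 further: 0% = median of neutral control wells and 100% = median of positive control wells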
* hit, by the source's call; ? = inconclusive; nt = no result given. Compounds with a hit are over-represented: about 6.8% of the library has one in this group of screens.

SMILES	T cruzi growth-1	C diff HTS	Pf Dd2 growth	T cruzi growth-2	T cruzi growth-3	3T3 cytotox	NIH3T3 tox 2
Cc1noc(C)c1NC(=O)Nc1ccc2c(c1)C(=O)N([C@@H](C)CO)C[C@@H](C)[C@@H](CN(C)C(=O)CCCN(C)C)OCCCC[C@@H](C)O2	44.8	3.4	42.2	nt	nt	nt	nt
COc1ccc(NC(=O)N2CCCCN3[C@@H](CO)[C@H](c4ccc(C#Cc5ccccn5)cc4)[C@@H]3C2)cc1	102.6*	6.6	-85.1*	109.9*	109.3*	-23.9	-7.3
C[C@@H]1CN([C@H](C)CO)C(=O)c2c(c3ccccc3n2C)-c2ccccc2CO[C@H]1CN(C)C(=O)Cc1ccccc1	nt	-7.6	-21.8	nt	nt	nt	nt
COCC#Cc1ccc([C@@H]2[C@@H](CO)N3CCCCN(C(=O)CN(C)C)C[C@@H]23)cc1	98.8*	-2.3	21.3	5.6	-13.0	-8.5	-11.5
C[C@H](CO)N1C[C@H](C)[C@@H](CN(C)Cc2cncnc2)Oc2cc(C3=CCCCC3)ccc2S1(=O)=O	67.2	-3.4	-14.6	nt	nt	nt	nt
C[C@@H]1CN([C@H](C)CO)C(=O)c2cccc(NC(=O)CCCCCC(=O)Nc3ccccc3N)c2O[C@@H]1CN(C)C(=O)Nc1ccc(F)cc1	nt	4.4	-86.4*	nt	nt	nt	nt
CC(C)(C)[S@](=O)N1Cc2cc(C(=O)NCCN3CCCC3)nc(-c3cccc(-c4cccc(C#N)c4)c3)c2[C@@H]1CCO	17.7	nt	-71.2	nt	nt	nt	nt
CC(C)NC(=O)N(C)C[C@H]1OCCCC[C@@H](C)Oc2ccc(NS(C)(=O)=O)cc2C(=O)N([C@@H](C)CO)C[C@H]1C	-43.3	nt	28.3	nt	nt	nt	nt
CNC[C@@H]1Oc2c(NC(=O)c3ccncc3)cccc2C(=O)N([C@H](C)CO)C[C@H]1C	16.4	0.9	12.0	nt	nt	nt	nt
O=C(NC[C@@H]1N[C@@H](CO)[C@@H]1c1ccc(-c2ccccc2F)cc1)c1ccccn1	102.2*	-1.1	-17.1	44.7	13.3	-9.7	-6.8
O=C(Nc1ccc(C(F)(F)F)cc1)Nc1ccc2c(c1)[C@@H]1C[C@@H](CC(=O)N3CCc4ccccc4C3)O[C@H](CO)[C@@H]1O2	138.1*	8.8	-48.6	97.5*	?	-2.6	103.9*
CO[C@@H](CN(C)S(=O)(=O)c1ccccc1)[C@H](C)CN(C(=O)Nc1ccccc1F)[C@H](C)CO	-6.5	nt	-28.8	nt	nt	nt	nt
COCC(=O)N(C)C[C@H]1Oc2cc(-c3ccc(C)cc3)ccc2S(=O)(=O)N([C@H](C)CO)C[C@@H]1C	-21.8	-17.4	nt	nt	nt	nt	nt
OC[C@H]1[C@@H](c2ccc(C#CC3CCCC3)cc2)[C@@H]2CN(CCC(F)(F)F)CCCCN12	72.8	22.8	-78.1	nt	nt	nt	nt
COc1ccc2c3c(n(C)c2c1)[C@H](CO)N(CC1CCCC1)CC31CCN(C(C)=O)CC1	nt	0.8	-17.0	nt	nt	nt	nt
C[C@@H]1CN([C@@H](C)CO)S(=O)(=O)c2ccc(C3=CCCC3)cc2O[C@@H]1CN(C)S(=O)(=O)c1ccc(F)cc1	119.5*	4.8	-12.9	106.2*	75.2	29.0	30.5*
C[C@@H]1CN([C@H](C)CO)C(=O)c2cc(NS(=O)(=O)c3cccs3)ccc2O[C@@H](C)CCCCO[C@H]1CN(C)Cc1ccc(Cl)c(Cl)c1	124.9*	-9.1	-42.8	82.6	114.9*	61.1*	106.1*
COC(=O)[C@H]1[C@H](CO)[C@H]2Cn3c(cccc3=O)[C@H]2N1C(=O)C1CCC1	51.5	-2.9	15.9	nt	nt	nt	nt

High-throughput results deposited in PubChem by Broad Institute.
